Experimental data as given in ChEMBL document CHEMBL3988442, “University of Dundee, Small-Polar-MMV Screening Library” (2021).
About 960 (1.5%) of roughly 66,000 compounds showed an effect of 50% or more. The sample holds strong results, similar compounds and a random draw of the others, so the mix is not that of the screen.

Test system: Trypanosoma brucei
Assay: Trypanosoma brucei 72 hour study
Format: functional, organism-based
Set-up: scale not given: in the data most compounds retested in dose-response had high values

| SMILES | Percent Effect (30.3 µM, […]) [%] | Percent Effect (30 µM, 30.03 µM) [%] |
| --- | --- | --- |
| C[C@@H]1CN(Cc2cccnc2)C[C@]12CCN(CCN1CCCC1)C2=O.O=C(O)C(F)(F)F.O=C(O)C(F)(F)F.O=C(O)C(F)(F)F | -30.87 |  |
| O=C(c1cc(Cl)c[nH]1)N1CCCC(c2cc(C(F)(F)F)[nH]n2)C1 (stereo unspecified) | 80.28 |  |
| Cc1noc([C@]23COC[C@H]2CN(C(=O)COC2CCCC2)C3)n1 | -59.73 |  |
| COc1cccc(-c2nc(C)c(C(=O)NCCC(=O)O)s2)c1 |  | -31.35 |
| CC(C)(C)c1ccc(C(=O)C2CCCN(C(=O)CNS(C)(=O)=O)C2)cc1 (stereo unspecified) | -41.24 |  |
| COc1cc(CN2CC(=O)N(c3ccc(C)cc3)CC2C)cc(OC)c1 (stereo unspecified) |  | -11.31 |
| Cc1ccc(C)c(OCc2nnc(SCC3CCCN(C)C3)o2)c1 (stereo unspecified) | 77.52 |  |
| Cc1cnc2n(c1=O)CC(C(=O)Nc1ccon1)CS2 (stereo unspecified) |  | -0.7773 |
| Cc1ccc(C(=O)N2Cc3c(CN4CCCCC4)nn(C)c3C2)o1.O=C(O)C(F)(F)F |  | 0.5997 |
| Cc1nn(C)c2cnn(CC(=O)NCc3ccccc3F)c12 | -20.3 |  |
| COCCN1CCC(CNC(=O)Nc2ccc(F)c(Cl)c2)C1 (stereo unspecified) | 73.54 |  |
| CCOc1ccc(N2CCCN=C2NC(=O)c2cccc(OC)c2)cc1 | -26.63 |  |
| O=C(CO)N1CCC(CCc2ccnc(Nc3cnccn3)c2)CC1 | 12.44 |  |
| CC(C)Nc1cc(-c2c[nH]nc2C2CCN(C(=O)C3CC3)C2)ccn1 (stereo unspecified) | 99.82 |  |
| O=C(O)C(F)(F)F.O=C(c1cscn1)N1CCCC2(CCN2Cc2cccc(F)c2)C1 (stereo unspecified) | 27.36 |  |
| CC1=CC[C@@H]2CN(C(=O)c3ccc(-c4nnn(C)n4)cc3)C[C@@H]2C1 |  | 59.61 |
| Cc1nc(C2CCNCC2)cc(N(C)Cc2cc3cc(F)ccc3[nH]2)n1 |  | 7.512 |
| CCOc1ccc(CC(=O)N2CCN(c3nccn3CC)CC2)cc1.Cl | 9.034 |  |
| Cc1cc(NC(C)c2csc(C)n2)n2nc(C)c(C)c2n1 (stereo unspecified) |  | -27.53 |
| COc1ccccc1NC(=O)NCCCn1nc2ccccn2c1=O | -15.65 |  |
| Cc1nccc(N[C@H]2CN(C(=O)CN3CCCC3=O)C[C@@H]2C(C)C)n1 |  | -19.05 |
| CC1(C)CC(N(Cc2cccnc2)Cc2cccnc2)CC(C)(C)N1.O=C(O)CC(O)(CC(=O)O)C(=O)O | 13.11 |  |
| CC1(C)CC(N(Cc2ccccc2)Cc2cccnc2)CC(C)(C)N1.O=C(O)CC(O)(CC(=O)O)C(=O)O | 27.73 |  |

| SMILES | Percent Effect (30.3 µM, […]) [%] | Percent Effect (30 µM, 30.03 µM) [%] |
| --- | --- | --- |
| CO[C@@H]1CCN(c2nnc(C)s2)C[C@@H]1Cc1cccc(C)c1.O=C(O)C(F)(F)F | -8.568 |  |
| Cc1nnc(N2CC[C@H](OCC3CC3)[C@@H](Cc3ccccc3)C2)s1.O=C(O)C(F)(F)F |  | -16.49 |
| O=C(O)c1ccccc1-c1c(-c2ccccc2)ncn1C[C@H]1CCCN1 |  | 7.799 |
| CO[C@H]1CN(C(C)C)C[C@@H]1NC(=O)Nc1ccc(C(F)(F)F)cc1 |  | 82.01 |
| Cn1cnnc1C1CCN(C(=O)c2cc(-c3ccccc3)on2)CC1 |  | -50.55 |
| COc1cc(C(=O)N2CCCC(c3cc(C)[nH]n3)C2)cc(OC)c1C (stereo unspecified) | -7.766 |  |
| COc1ccc(-c2nc3c([nH]2)CCCNC3=O)cc1OC |  | -51.91 |
| Cc1ccc2c(c1)C1(CCNCC1)CN2C(=O)C(C)C | -10.81 |  |
| COc1cccc(Nc2nc(C3CCCNC3)c3ccccn23)c1.Cl (stereo unspecified) | -1.342 |  |
| O=C(O)C(F)(F)F.O=C([C@H]1CC[C@@H]2[C@@H](CCN2C2CCCCC2)O1)N1CCOCC1 | 2.517 |  |
| CN(Cc1ccco1)Cc1cncc2c1CCN(c1ncccn1)C2.Cl.Cl |  | 54.64 |
| COc1ccc2c(c1)c(-c1nc(C)ncc1CN)cn2C | -32.27 |  |
| CN1CCCC[C@@H]2[C@H]1[C@@H](c1ccccc1)CCN2C(=O)c1ccccn1 | 12.07 |  |
| O=C(c1c(O)cc(F)cc1F)N1CCc2cnccc21 |  | -42.5 |
| Cl.OC1(c2ccc(F)cc2)CCN(Cc2ccccc2N2CCCC2)CC1 | -34.29 |  |
| CC1c2ncc(Cn3cccn3)n2CCN1Cc1ccc(F)cc1.O=C(O)C(F)(F)F (stereo unspecified) | 6.386 |  |
| CCC(CC)C(CNC(=O)Nc1cnn(CCOC)c1)N(C)C (stereo unspecified) | 100.4 |  |
| CC(C)c1nnc2n1CC(CNC/C=C/c1ccccc1)CC2 (stereo unspecified) |  | 7.913 |
| Cc1nc(-c2ncc(C(=O)NCCNc3ncccc3C)c(O)n2)cs1 |  | -1.041 |
| CN(C(=O)c1ncn2c1CN(C)S(=O)(=O)c1ccccc1-2)C1CC1.O=C(O)C(F)(F)F |  | -19.09 |
| Cl.O=S(=O)(N1CCCC1)N1CC[C@H](c2ccccc2)[C@H]2NCCCC[C@H]21 | -20.77 |  |
| CCN(CC)C1COc2c(cc(Br)c(C)c2C)C1=O (stereo unspecified) | -8.815 |  |
| Cc1cccnc1NCCNC(=O)c1cnc(-c2ccccn2)nc1O |  | 99.84 |
